Laboratory results published in the supplement of paper PMC3334620.
In all, about 33,000 sequences were measured (“E-score (-0.5 to 0.5)”: median about -0.015, highest 2% from about 0.3 on). For the sample, the highest values were picked, then their nearest neighbours and some sequences at random.

The sequences below were run against T1, Abf1 (UniProt P14164) (assay: PBM E-score (8-mer binding enrichment) (E-score (-0.5 to 0.5)); higher = stronger / more preferred TF binding). Conditions: protein concentration: 200 nM; construct: GST-full length.
T1 sequence: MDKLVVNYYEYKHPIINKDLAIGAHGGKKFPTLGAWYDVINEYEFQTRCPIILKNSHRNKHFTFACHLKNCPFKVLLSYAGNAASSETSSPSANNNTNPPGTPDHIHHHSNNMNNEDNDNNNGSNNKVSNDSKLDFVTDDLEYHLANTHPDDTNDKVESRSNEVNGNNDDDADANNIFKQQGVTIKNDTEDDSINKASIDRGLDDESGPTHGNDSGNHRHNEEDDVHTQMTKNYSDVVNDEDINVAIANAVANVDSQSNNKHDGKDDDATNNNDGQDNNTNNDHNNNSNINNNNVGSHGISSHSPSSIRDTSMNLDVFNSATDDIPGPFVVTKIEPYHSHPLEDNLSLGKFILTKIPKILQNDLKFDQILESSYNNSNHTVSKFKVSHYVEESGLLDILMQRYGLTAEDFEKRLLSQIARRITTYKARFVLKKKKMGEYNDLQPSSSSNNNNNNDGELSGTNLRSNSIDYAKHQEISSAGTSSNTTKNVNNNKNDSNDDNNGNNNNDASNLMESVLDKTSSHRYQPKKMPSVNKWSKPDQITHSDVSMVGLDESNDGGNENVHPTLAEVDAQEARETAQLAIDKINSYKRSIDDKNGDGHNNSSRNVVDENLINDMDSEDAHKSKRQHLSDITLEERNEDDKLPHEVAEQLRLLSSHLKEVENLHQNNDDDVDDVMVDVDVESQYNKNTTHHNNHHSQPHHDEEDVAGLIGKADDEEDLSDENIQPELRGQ
Method in brief: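 Yeast transcription factors carrying a GST tag, as full-length proteins or DNA-binding domains, were produced by PURExpress in vitro transcription/translation. About 100-200 nM protein was applied to universal all-10-mer Agilent arrays, double-stranded by primer extension on fresh or once-stripped slides. Bound protein was detected with fluorescent anti-GST, and scans were normalised with masliner. The Universal PBM Analysis Suite gave each ungapped eight-base word, pooled with its reverse complement, an E-score, a modified Wilcoxon-Mann-Whitney statistic.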

| Sequence | PBM E-score |
| --- | --- |
| CGTTTGGC | 0.0893 |
| ACTACGAA | 0.205 |
| CGTACGTC | 0.359 |
| TGGTGACA | 0.357 |
| TACAGCCA | -0.224 |
| ACGTGCAC | 0.112 |
| ATTATACG | 0.331 |
| GCGTGGCA | -0.0717 |
| AACGGCGT | 0.227 |
| TGACGTCA | 0.314 |
| CAACCTCA | -0.0877 |
| ATCGTAAG | 0.108 |
| CATGATCC | 0.00859 |
| CTCGACAA | -0.0758 |
| AGTATCAT | 0.286 |
| GGGGATCA | -0.0388 |
| ATTGACAC | -0.12 |
| GGCCGGCA | -0.157 |
| CTCACGTC | 0.0288 |
| GAATTGGA | -0.016 |
| ATGGGGAA | -0.104 |
| CACAGTGA | 0.109 |
| GACGATAC | 0.278 |
| GATTCGTA | 0.262 |
| CGTATAAC | 0.366 |

| Sequence | PBM E-score |
| --- | --- |
| GGGTGACC | 0.188 |
| TGCGAAAA | 0.175 |
| AAGATCGC | 0.169 |
| GGTTATCA | 0.272 |
| CCCGAGCC | -0.299 |
| CCCGTGCA | 0.0856 |
| GAGCCTGA | -0.165 |
| CACGTGCA | 0.139 |
| CCACCAGC | 0.0706 |
| TCGCACAA | 0.167 |
| AATGCTCC | -0.223 |
| AATGACAT | 0.39 |
| ATACTTGA | -0.0426 |
| TAACGACA | 0.31 |
| TCGTTCAA | 0.357 |
| CGAAGTGA | 0.272 |
| CGACGATC | 0.298 |
| CTTCGTGA | 0.317 |
| ACGTGGAA | 0.118 |
| ATACGGAG | 0.0972 |
| GAACGCGC | 0.0459 |
| ATTGACAA | 0.0759 |
| AGAGTGAC | 0.288 |
| TCACACGA | 0.297 |
| GCGAAAGC | -0.15 |

| Sequence | PBM E-score |
| --- | --- |
| GTCACTAA | 0.393 |
| GCCGAAAA | 0.173 |
| AGAATGAC | 0.255 |
| GCTCGTGA | 0.0759 |
| CTCTCTGA | -0.149 |
| CTACGTGC | -0.0934 |
| GGTGATGA | 0.34 |
| AAGATAGG | -0.151 |
| GCCCTCTA | -0.224 |
| TTCATAAA | 0.0402 |
| TTATTAAA | 0.116 |
| GAGTGAGA | 0.0215 |
| TGACCGAA | 0.0507 |
| AGTGGCAG | -0.0869 |
| TCCCACGA | 0.326 |
| ACACGACC | -0.00503 |
| CTGGACCC | -0.279 |
| CGGGCGGA | -0.157 |
| GGTTCGTA | 0.14 |
| CAGCTATA | -0.191 |
| AGCACTAG | 0.0299 |
| CGAAGGGA | -0.118 |
| CGTTATAG | 0.105 |
| GAATGATC | 0.32 |
| ACCTCACC | -0.0217 |

| Sequence | PBM E-score |
| --- | --- |
| ATTATGCC | 0.0573 |
| GCAATGAC | 0.245 |
| CGACGAGA | 0.13 |
| ACGACGAG | 0.156 |
| GCACGACA | 0.338 |
| CTCCCCAC | -0.0818 |
| GAGCCGTA | 0.347 |
| ATGTCACA | 0.282 |
| CATCCGGG | -0.161 |
| AACGTTTA | -0.0328 |
| AGGTGATC | 0.276 |
| CGATTGGA | -0.00974 |
| ATGACACA | 0.266 |
| CGTTACAC | 0.298 |
| GTCACTTA | 0.355 |
| TATACGGA | 0.164 |
| AACATCAT | 0.309 |
| CGTACGCC | 0.155 |
| CTACGGCA | 0.291 |
| CTGCCCTA | -0.132 |
| ACGTAGAA | 0.108 |
| CATCCTTC | 0.0215 |
| ACCTGGCC | -0.0752 |
| AACGACGC | 0.0599 |
| TCGTGACA | 0.354 |

| Sequence | PBM E-score |
| --- | --- |
| GAGTGATA | 0.424 |
| GGGTCATA | -0.0763 |
| CGTCTCTC | 0.162 |
| CCAGGGGC | -0.331 |
| CCGTTTAA | 0.266 |
| TATGACAA | 0.27 |
| ATAAATAG | 0.104 |
| CGTCATAC | 0.316 |
| CACAACCC | -0.194 |
| GAATTAAA | 0.00779 |
| TGACGAAA | 0.349 |
| ACTGCGAT | -0.0827 |
| GCTTCGCC | -0.147 |
| GATTATCA | 0.302 |
| TTTTAAAA | 0.0597 |
| CCGCGCAC | -0.209 |
| GCGCAACA | -0.123 |
| ATCGTACC | 0.0609 |
| CCTCCGTA | 0.116 |
| ACGTCACC | 0.22 |
| ACGTCAAT | 0.116 |
| CCAGACAG | -0.2 |
| CTGACTCC | -0.131 |
| GGAAGTGA | 0.329 |
| CCGTGCAG | 0.192 |

| Sequence | PBM E-score |
| --- | --- |
| CTTAGCGA | 0.0369 |
| AGTACTGA | -0.0709 |
| GAATGGAC | 0.0322 |
| AGCACCAC | -0.214 |
| ATAAGGAT | -0.00817 |
| CTGACAGA | 0.0348 |
| ATTAGCGA | 0.136 |
| ATATAAAT | 0.3 |
| CATGACAC | 0.218 |
| CTAAATTA | 0.0644 |
| CCGTGAAA | 0.381 |
| GGAGATAA | 0.0908 |
| AGTGAGCG | 0.24 |
| GATCACGC | 0.366 |
| GCATCACC | -0.101 |
| ATATCGCC | 0.269 |
| AGATAAGG | 0.00618 |
| ACAGACGA | 0.236 |
| CCCAAAAG | -0.135 |
| CGGCGTTC | -0.0709 |
| CGTACACA | 0.318 |
| AACACTAG | 0.151 |
| GGGGGCAA | -0.0502 |
| ATCGAAAA | 0.0388 |
| GCTAAAGC | -0.16 |

| Sequence | PBM E-score |
| --- | --- |
| ATGACAAC | 0.343 |
| ATTCGTAG | 0.191 |
| CCCGGAAC | -0.125 |
| AGGTTACT | 0.024 |
| AGTTTATA | 0.0788 |
| AATATCAC | 0.441 |
| CTAATTCC | 0.0379 |
| ACTCGTAG | 0.16 |
| ATTAAGTA | 0.133 |
| GGGTTACC | -0.0518 |
| ATAATCCG | -0.0846 |
| ACACTCGA | -0.0221 |
| AGTGATGC | 0.319 |
| AGATGGGG | -0.284 |
| AGTCGTGC | 0.0998 |
| CCTAAACA | -0.224 |
| CCGCCATA | -0.072 |
| AAAGTGAT | 0.397 |
| GACATTTA | 0.0126 |
| CGTGACAA | 0.375 |
| GTGTGATA | 0.327 |
| AAATCATC | 0.278 |
| CTGACACC | -0.0573 |
| ATAGTGAA | 0.0719 |
| ACGGCGAT | 0.313 |
